Arbovirus inh: antivirals against arbovirus infection, primary screen, cell-based, full library, 10K replicate subset; inhibition, % at 10 µM; arbovirus infection cell-based antiviral screen; 200,000 compounds, 0.37% hits; AID 1251, 2008; in the data active = inhibition above about 30%
Mcl1-Bid inh: Mcl-1/Bid binding inhibitors, primary screen, biochemical, TR-FRET, 1536-well; TR-FRET Mcl-1/Bid-Dy647 peptide binding; 220,000 compounds, 0.97% hits; Induced myeloid leukemia cell differentiation protein Mcl-1 (Homo sapiens), Q07820; inhibition, % at 21.7 µM;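 active = compounds that cut the binding signal by more than half at the single screening dose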;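 note: His-tagged Mcl-1 with europium anti-His antibody binding Bid BH3 peptide; 0% = Mcl-1 plus peptide wells and 100% = peptide-only wells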
Target sequence (Q07820 whole entry, looked up): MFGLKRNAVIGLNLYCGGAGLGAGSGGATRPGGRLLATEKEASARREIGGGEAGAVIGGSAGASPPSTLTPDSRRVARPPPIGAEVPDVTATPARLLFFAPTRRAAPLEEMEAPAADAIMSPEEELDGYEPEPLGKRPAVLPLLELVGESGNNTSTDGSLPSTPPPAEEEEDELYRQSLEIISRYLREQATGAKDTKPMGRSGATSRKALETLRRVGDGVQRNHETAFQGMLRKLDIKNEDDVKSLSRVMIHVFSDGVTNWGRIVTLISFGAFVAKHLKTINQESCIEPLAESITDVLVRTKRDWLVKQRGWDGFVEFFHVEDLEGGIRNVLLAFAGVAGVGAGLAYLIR
14-3-3 Bad PPI: inhibitors of 14-3-3 zeta/Bad binding, primary screen, biochemical, TR-FRET, bovine 14-3-3 zeta; TR-FRET 14-3-3zeta/Dy647-pBad peptide displacement, 1 h; 220,000 compounds, 0.71% hits; inhibition, % at 21.7 µM; AID 781, 2007; 14-3-3 protein zeta/delta (Bos taurus), P63103;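 active = inhibition above about 70%, limit read from the data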;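 note: 0% = full 14-3-3 plus peptide FRET controls and 100% = background without 14-3-3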
Target sequence (P63103 whole entry, looked up): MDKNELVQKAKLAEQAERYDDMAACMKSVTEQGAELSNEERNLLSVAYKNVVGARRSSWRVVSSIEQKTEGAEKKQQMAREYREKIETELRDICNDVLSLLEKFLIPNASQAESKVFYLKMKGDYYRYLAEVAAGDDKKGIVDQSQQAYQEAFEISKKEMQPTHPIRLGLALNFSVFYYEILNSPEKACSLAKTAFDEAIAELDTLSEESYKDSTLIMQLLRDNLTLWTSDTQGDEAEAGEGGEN
Mcl-1 Bim block: inhibitors of Bim peptide binding to Mcl-1, primary screen, biochemical, bead-based flow cytometry, multiplex. Induced myeloid leukemia cell differentiation protein Mcl-1 (Homo sapiens), Q07820. 190,000 compounds, 0.1% hits. Bim peptide-Mcl-1 binding. AID 1009, 2008. inhibition, % at 10 µM; in the data active = inhibition above about 40%;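 note: 0% = no compound tracer wells and 100% = peptide blocker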
Mcl1 Noxa PPI: Mcl-1/Noxa binding inhibitors, primary screen, biochemical, TR-FRET, 1536-well; TR-FRET Mcl-1/Noxa peptide binding, 2 h; 220,000 compounds, 1.5% hits; Induced myeloid leukemia cell differentiation protein Mcl-1 (Homo sapiens), Q07820; inhibition, % at 21.7 µM;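 active = compounds that cut the protein-peptide binding signal by more than 50% relative to plate controls in a single-dose test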;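 note: His-tagged Mcl-1 with rhodamine Noxa BH3 peptide and terbium anti-His antibody; 0% = Mcl-1 plus Noxa peptide wells and 100% = peptide-only wells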
An asterisk follows results filed as active; [ ] = another dose, or the depositor's remark. Compounds with a hit are over-represented: about 3% of the library has one in this group of screens.

For O=C(COc1cccc(F)c1)Nc1ccc2[nH]c(=O)[nH]c2c1 the results were Arbovirus inh -3, Mcl1-Bid inh -43, 14-3-3 Bad PPI -11, Mcl-1 Bim block 2 and Mcl1 Noxa PPI -5.
Screening Cc1nn(-c2ccccc2)c(Cl)c1C1C(C#N)=C(N)Oc2c1c(C)nn2-c1ccccc1 (centres undefined) returned Arbovirus inh -1, Mcl1-Bid inh -26, 14-3-3 Bad PPI -5, Mcl-1 Bim block -2 and Mcl1 Noxa PPI 60*.
C=CCOc1c2ccc(C(=O)NCc3ccc(OC)cc3)cc2nn1C was read as Arbovirus inh 8, Mcl1-Bid inh -16, 14-3-3 Bad PPI 4, Mcl-1 Bim block -2 and Mcl1 Noxa PPI -3.
For O=C(N/N=C/c1cc(Br)c(Br)o1)c1ccc2c(c1)OCCO2 the results were Mcl1-Bid inh -10, 14-3-3 Bad PPI 31 and Mcl1 Noxa PPI 57*.
COc1ccc(-c2csc(Nc3ccc(S(=O)(=O)Nc4cc(C)on4)cc3)n2)cc1 was read as Arbovirus inh 30*, Mcl1-Bid inh -27, 14-3-3 Bad PPI -3, Mcl-1 Bim block 1 and Mcl1 Noxa PPI 22.
For CCCCCCCC(=O)NNC(=O)Cc1ccccc1 the results were Arbovirus inh 4, Mcl1-Bid inh -12, 14-3-3 Bad PPI 1 and Mcl-1 Bim block 0.
For COc1cccc(C(=O)NC2CC3CCCC(C2)N3CC(=O)Nc2ccccc2)c1 (centres undefined) the results were Arbovirus inh 23, Mcl1-Bid inh 54*, 14-3-3 Bad PPI 83*[fluorescence artefact?], Mcl-1 Bim block 1 and Mcl1 Noxa PPI 66*.
O=C(N/N=C/c1cccc([N+](=O)[O-])c1)c1cc(-c2ccc3c4c(cccc24)CC3)n[nH]1 was read as Arbovirus inh -2, Mcl1-Bid inh 60*, 14-3-3 Bad PPI 43, Mcl-1 Bim block -5 and Mcl1 Noxa PPI 24.
For CN(C)c1ccc(C(CNS(=O)(=O)c2ccc(F)c(F)c2)c2c[nH]c3ccccc23)cc1 (centres undefined) the results were Arbovirus inh -35, Mcl1-Bid inh -56, 14-3-3 Bad PPI -13, Mcl-1 Bim block -5 and Mcl1 Noxa PPI 21.
`Cc1ccc(N=Nc2c(C)[nH]n(C(N)=S)c2=O)cc1C` gave Arbovirus inh -16, Mcl1-Bid inh -57, 14-3-3 Bad PPI -6, Mcl-1 Bim block -1 and Mcl1 Noxa PPI -1.
`O=[N+]([O-])c1ccc([N+](=O)[O-])c(Nc2ccc(N3CCOCC3)cc2)c1` gave Arbovirus inh 1, Mcl1-Bid inh -25, 14-3-3 Bad PPI -3, Mcl-1 Bim block 0 and Mcl1 Noxa PPI 8.
`COc1cc(S(=O)(=O)NCCCN2CCOCC2)ccc1-n1cnnn1` gave Arbovirus inh -4, Mcl1-Bid inh 25, 14-3-3 Bad PPI 70*, Mcl-1 Bim block 0 and Mcl1 Noxa PPI 34.
Screening CCN(CC)CCNC(=O)c1cc(-c2ccco2)nc2ccccc12 returned Arbovirus inh 3, Mcl1-Bid inh 26, 14-3-3 Bad PPI 12, Mcl-1 Bim block 0 and Mcl1 Noxa PPI 35.
`O=C(C1=C(O)C(=O)N(c2ncccn2)C1c1cccc(Cl)c1)c1ccco1` (centres undefined) gave Arbovirus inh 3, Mcl1-Bid inh 43, 14-3-3 Bad PPI 54, Mcl-1 Bim block 0 and Mcl1 Noxa PPI 63*.
COc1ccccc1CN(C)CC(=O)NC1CCCc2ccccc21 (centres undefined) was read as Arbovirus inh -8, Mcl1-Bid inh -2, 14-3-3 Bad PPI 2, Mcl-1 Bim block -5 and Mcl1 Noxa PPI -16.
For Cc1ccccc1-n1c(C)nnc1SCC(=O)NC1CCCc2ccccc21 (centres undefined) the results were Arbovirus inh 3, Mcl1-Bid inh 16, 14-3-3 Bad PPI 92*[fluorescence artefact?], Mcl-1 Bim block 2 and Mcl1 Noxa PPI 8.
CCc1ccc(CCC(=O)Nc2ccccc2C(=O)O)o1 was read as Arbovirus inh 38*, Mcl1-Bid inh -18, 14-3-3 Bad PPI 48, Mcl-1 Bim block -1 and Mcl1 Noxa PPI 24.
Screening CC(C)(C)c1cccc(C2(O)C(=O)c3ccccc3C2=O)c1O returned Mcl1-Bid inh -18, 14-3-3 Bad PPI -12 and Mcl1 Noxa PPI 5.
For COc1ccc(CN(Cc2cccn2C)C(=O)c2cc3cc(OC)ccc3[nH]2)cc1 the results were Mcl1-Bid inh -50, 14-3-3 Bad PPI -18 and Mcl1 Noxa PPI -34.
For O=c1/c(=C\c2cccn2-c2ccccc2)sc2nc3ccccc3n12 the results were Arbovirus inh -5, Mcl1-Bid inh -6, 14-3-3 Bad PPI 12 and Mcl-1 Bim block 5.
CN(C)c1ccc(-n2cccc2)cc1 was read as Mcl1-Bid inh -104, 14-3-3 Bad PPI 1 and Mcl1 Noxa PPI 62*.
COc1ccc(-c2csc(NC(=O)c3ccc(OCC(=O)N4CCOCC4)c(OC)c3)n2)cc1 was read as Arbovirus inh 44*, Mcl1-Bid inh -76, 14-3-3 Bad PPI -13, Mcl-1 Bim block -3 and Mcl1 Noxa PPI -3.
For CC(C)CNC(=O)C1CCN(c2ccc(S(=O)(=O)N3CCOCC3)cc2[N+](=O)[O-])CC1 the results were Mcl1-Bid inh -23, 14-3-3 Bad PPI 0 and Mcl1 Noxa PPI 1.
`Cc1ccc2nsnc2c1S(=O)(=O)NCCc1c(C)[nH]c2ccc(F)cc12` gave Arbovirus inh -9, Mcl1-Bid inh 55*, 14-3-3 Bad PPI 5, Mcl-1 Bim block 0 and Mcl1 Noxa PPI 8.
`COc1ccccc1NC(=O)c1ccc(NC(=O)COC(=O)C2(C)CC2(Cl)Cl)cc1` (centres undefined) gave Arbovirus inh 5, Mcl1-Bid inh -10, 14-3-3 Bad PPI -2, Mcl-1 Bim block -3 and Mcl1 Noxa PPI 24.
`COc1cc(-c2nc3ccccn3c2/N=C/c2cc(OC)c(O)cc2Cl)ccc1O` gave Arbovirus inh 1, Mcl1-Bid inh -46, 14-3-3 Bad PPI -6, Mcl-1 Bim block -3 and Mcl1 Noxa PPI 57*.
Cn1c(SCC(=O)Nc2ccc3nc(SCC(=O)N4CCCC4)sc3c2)nnc1-c1ccc(N)cc1 was read as Arbovirus inh 3, Mcl1-Bid inh 24, 14-3-3 Bad PPI -2, Mcl-1 Bim block 0 and Mcl1 Noxa PPI 100*.
For Nc1nnc(CC(=O)N/N=C/c2cccc([N+](=O)[O-])c2)s1 the results were Arbovirus inh 8, Mcl1-Bid inh -43, Mcl-1 Bim block -2 and Mcl1 Noxa PPI 19.
For Cc1c(Cc2ccccc2)sc(/N=C/c2c(O)ccc3ccccc23)c1C(N)=O the results were Arbovirus inh 21, Mcl1-Bid inh 53*, 14-3-3 Bad PPI 29, Mcl-1 Bim block -12 and Mcl1 Noxa PPI 31.
O=C1C(Cl)=C(Nc2ccc3cn[nH]c3c2)C(=O)c2ccccc21 was read as Mcl1-Bid inh -67, 14-3-3 Bad PPI -2 and Mcl1 Noxa PPI 93*.
Cc1ccc(-c2nnnn2C2C/C(=N\NC(N)=S)C3OCC2O3)cc1 (centres undefined) was read as Arbovirus inh 19, Mcl1-Bid inh -54, 14-3-3 Bad PPI -9, Mcl-1 Bim block -1 and Mcl1 Noxa PPI 14.

Bioassay records from PubChem.
